Data on 29 compounds can be found in PubChem BioAssay AID686971 (National Center for Advancing Translational Sciences (NCATS), 2013).

The structures appear in SMILES notation. Screen size: about 360,000 compounds; about 7,500 (2.1%) were called active. Where a call stands in place of a potency, no number is given. Roughly 8% stayed inconclusive and do not appear here. Calls follow the shape of the dose curve; as a rule, active = well fitted cell-killing curve with a large enough effect; inconclusive = small, poorly fitted or top-dose-only effect, or effect the other way, or another doubt; inactive = no such curve, though single readings can be large or run the other way. The sample as a whole holds a higher share of actives than the screen did.
Potency is read from the fitted curve at half-maximal effect.

This experiment is described as follows: qHTS for induction of synthetic lethality in tumor cells producing 2HG: qHTS for the HT-1080-IDH1KD cell line. The following applies: HT-1080 IDH1 knockdown viability, ATP luminescence, 48 h; series mostly up to 46.1 µM. Summed up:
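After a 2 h attachment period, IDH1KD HT-1080 cells took pin-transferred compound for 48 h at 37 °C; ATP-based luminescence after 10 min room-temperature reagent incubation reported viability.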
A general note: qHTS replaces the single test concentration by a dilution series.
Turning to `O=C(NCc1ccc(F)cc1F)[C@@H]1CCCN1C(=O)[C@@H]1CCCN1C(=O)c1cccc(Cl)c1`, the Potency result was “inactive”.

With `CCOC(=O)C1C(C)C(C(C)(C)C)N(S(=O)(=O)c2ccc(C)cc2)C1c1ccccc1` (centres undefined), the Potency entry was “inactive”.

Take `COc1cc(/C=C/C(=O)Nc2ccc(OC)c(S(=O)(=O)N3CCOCC3)c2)ccc1OCC#N`: the Potency result was “inactive”.

With `O=C(C[C@H]1C[C@H]2c3cc(NS(=O)(=O)c4ccc(F)cc4)ccc3O[C@H]2[C@H](CO)O1)NCc1cc(F)ccc1F`, the Potency entry is “inactive”.

Consider `CS(=O)(=O)Nc1ccc(C2=NN(S(C)(=O)=O)C(c3cccs3)C2)cc1` (centres undefined), for which the Potency entry was “inactive”.

In the case of `Cn1c(=O)[nH]c(=O)c2c1[nH]c(=S)n2Cc1ccccc1`, the Potency entry is “inactive”.

For `CNc1cncc(-c2ccc(NS(C)(=O)=O)cc2)n1`, the Potency was 5.8 µM (active).

As to `O=C(CN1CCCCC1)N1c2ccccc2Sc2ccc(C(F)(F)F)cc21`, the Potency result is “inactive”.

For the compound `c1ccc(-c2nnc(N3CCOCC3)c3ccccc23)cc1`, the Potency result is “inactive”.

With `O=C(COC(=O)c1cccc(Cl)c1Cl)NC1CCCCCC1`, the Potency result is “inactive”.

Consider `O=C(NCc1ccccc1Cl)c1csc([C@@H]2O[C@H](CO)[C@@H](O)[C@H]2O)n1`, for which the Potency result was “inactive”.

Turning to `COc1cc2c(cc1OC)CN(C(=O)c1cc(=O)c3ccccc3o1)CC2`, the Potency was 5.8 µM (active).

For the compound `NC(=O)Cn1cc(/C=N\NS(=O)(=O)c2ccccc2)c2ccccc21`, the Potency result was “inactive”.

For the compound `CC(=O)c1ccc(Nc2nc(C(N)c3ccccc3)cs2)cc1` (centres undefined), the Potency result is “inactive”.

For `O=S1(=O)CC(N2CCN(CCO)CC2)CN1Cc1cn(Cc2ccc(Cl)cc2)nn1` (centres undefined), the Potency result was “inactive”.

Regarding `CCOC(=O)c1cc(-c2sc(NC(=O)c3ccccc3)nc2C)n(-c2ccc(Br)cc2)n1`, the Potency entry is “inactive”.

In the case of `Cc1cccc(N(Cc2ccccc2)C(=O)c2ccccc2F)c1`, the Potency entry was “inactive”.

As for `CN(Cc1ccccc1)C(=O)[C@@H]1CCCN1C(=O)[C@@H]1CCCN1C(=O)c1c(F)cccc1F`, the Potency result was “inactive”.

Consider `O=C(Nc1ccc(OC(F)(F)F)cc1)c1ccc2c(c1)no[n+]2[O-]`, for which the Potency was 11.6 µM (active).

`CN1OC[C@@H]2CN(S(=O)(=O)c3cccc(C(F)(F)F)c3)[C@H](c3ccc(-c4cc5ccccc5o4)cc3)C[C@@H]21`: the Potency result is “inactive”.

Regarding `NC(c1ccccc1)c1csc(NC(=O)Nc2cccc(C(F)(F)F)c2)n1` (centres undefined), the Potency result was “inactive”.

For `COc1ccc(S(=O)(=O)N(C)C)cc1NC(=O)COC(=O)c1n[nH]c2ccccc12`, the Potency entry is “inactive”.

For `COc1ccc(Cn2c(=O)oc3ccccc32)cc1`, the Potency entry is “inactive”.

Turning to `c1ccc2cc3[nH]c(CN4CCCCC4)nc3cc2c1`, the Potency result is “inactive”.

Regarding `CC(C)(C)c1ccc(S(=O)(=O)NC(=O)C2(C)CCN2C(=O)CC2CC2)cc1` (centres undefined), the Potency entry was “inactive”.

As for `CC(C)n1ncc2c(C(=O)N3CCN(Cc4cccs4)CC3)cc(C3CC3)nc21`, the Potency entry was “inactive”.

With `Cc1cc(C)n2c(NCc3ccccc3)c(CC(C)C)nc2n1`, the Potency entry is “inactive”.

For `COC(=O)Cn1cc(/C=C/[N+](=O)[O-])c2ccccc21`, the Potency is 23.1 µM (active).

Take `COCc1[nH]nc2c1C(C1C=CCCC1)C(C#N)=C(N)O2` (centres undefined): the Potency is 11.2 µM (active).
